# Laboratory results published in the supplement of paper PMC8728848.
# Only a selection was taken, and the strongest signals are over-represented in it overall.
# B1: EUL D1A second (Oryza sativa) (protein)
# chain: GAATACTIGGVPVHTVRVFSAAGEDYCLTVRNGTACLAPKNPRDDYQHWIKDMRHSNKIRDEEGYPAFALVNKVTGEAIKHSTGQGHPVKLVPYNPEYQDESVLWTESKDVGKGFRCIRMVNNIYLNFDAFHGDKDHGGIHDGTEIVLWKWCEGDNQRWKILPWILEQKLISEEDLNSAVDHHHHHH
# Assays:
# Test in all cases: glycan array binding signal (z-score within array); higher = stronger binding
# Conditions in all cases: glycan notation: IUPAC condensed, linker removed
# [1] = molecular target: Gal(b1-4)GlcNAc(b1-3)Gal(b1-4)GlcNAc(b1-3)Gal(b1-4)GlcNAc(b1-3)Gal(b1-4)GlcNAc(b1-3)Gal(b1-4)GlcNAc(b1-3)Gal(b1-4)GlcNAc(b1-2)Man(a1-3)[Gal(b1-4)GlcNAc(b1-3)Gal(b1-4)GlcNAc(b1-3)Gal(b1-4)GlcNAc(b1-3)Gal(b1-4)GlcNAc(b1-3)Gal(b1-4)GlcNAc(b1-3)Gal(b1-4)GlcNAc(b1-2)Man(a1-6)]Man(b1-4)GlcNAc(b1-4)GlcNAc
# Method in brief: (§1)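 From the Consortium for Functional Glycomics database, 3228 arrays were curated, keeping only those whose protein sequence was available. Binding is given as a within-array Z-score averaged across arrays sharing a protein sequence and across linkers. Negative Z-scores can be read as non-binding.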
# [2] = molecular target: Gal(b1-4)GlcNAc(b1-6)Gal(b1-4)GlcNAc
# Method in brief: as §1
# [3] = molecular target: Gal(b1-4)GlcNAc(b1-6)[Gal(b1-4)GlcNAc(b1-3)]GalNAc
# Method in brief: as §1
# Gal3S(b1-4)GlcNAc = molecular target: Gal3S(b1-4)GlcNAc
# Method in brief: as §1
# [4] = molecular target: Gal3S(b1-4)[Fuc(a1-3)]Glc6S
# Method in brief: as §1
# [5] = molecular target: Gal3S(b1-4)[Fuc(a1-3)]GlcNAc
# Method in brief: as §1
# Gal6S(b1-4)GlcNAc6S = molecular target: Gal6S(b1-4)GlcNAc6S
# Method in brief: as §1
# GalNAc(a1-3)GalNAc = molecular target: GalNAc(a1-3)GalNAc
# Method in brief: as §1
# [6] = molecular target: GalNAc(b1-3)Gal(a1-4)Gal(b1-4)GlcNAc(b1-3)Gal(b1-4)Glc
# Method in brief: as §1
# [7] = molecular target: GalNAc(b1-3)Gal(a1-6)Gal(b1-4)Glc
# Method in brief: as §1
# GalNAc3S(b1-4)GlcNAc3S = molecular target: GalNAc3S(b1-4)GlcNAc3S
# Method in brief: as §1
# Glc(a1-4)Glc = molecular target: Glc(a1-4)Glc
# Method in brief: as §1
# [8] = molecular target: GlcNAc(a1-4)Gal(b1-4)GlcNAc(b1-3)Gal(b1-4)[Fuc(a1-3)]GlcNAc(b1-3)Gal(b1-4)[Fuc(a1-3)]GlcNAc
# Method in brief: as §1
# [9] = molecular target: GlcNAc(b1-3)Gal(b1-4)GlcNAc(b1-3)Gal(b1-4)GlcNAc(b1-2)Man(a1-3)[GlcNAc(b1-3)Gal(b1-4)GlcNAc(b1-3)Gal(b1-4)GlcNAc(b1-2)Man(a1-6)]Man(b1-4)GlcNAc(b1-4)GlcNAc
# Method in brief: as §1
# [10] = molecular target: GlcNAc(b1-3)Gal(b1-4)GlcNAc(b1-3)Gal(b1-4)GlcNAc(b1-3)Gal(b1-4)GlcNAc(b1-2)Man(a1-3)[GlcNAc(b1-3)Gal(b1-4)GlcNAc(b1-3)Gal(b1-4)GlcNAc(b1-3)Gal(b1-4)GlcNAc(b1-2)Man(a1-6)]Man(b1-4)GlcNAc(b1-4)GlcNAc
# Method in brief: as §1
# [11] = molecular target: GlcNAc(b1-4)[GlcNAc(b1-6)]GalNAc
# Method in brief: as §1
# Kdn(a2-6)Gal(b1-4)GlcNAc = molecular target: Kdn(a2-6)Gal(b1-4)GlcNAc
# Method in brief: as §1
# [12] = molecular target: Man(a1-2)Man(a1-3)[Man(a1-2)Man(a1-6)]Man(a1-6)[Man(a1-2)Man(a1-2)Man(a1-3)]Man
# Method in brief: as §1
# [13] = molecular target: Man(a1-2)Man(a1-3)[Man(a1-2)Man(a1-6)]Man(a1-6)[Man(a1-2)Man(a1-2)Man(a1-3)]Man(b1-4)GlcNAc(b1-4)GlcNAc
# Method in brief: as §1
# [14] = molecular target: Man(a1-2)Man(a1-6)[Man(a1-3)]Man(a1-6)[Man(a1-2)Man(a1-2)Man(a1-3)]Man
# Method in brief: as §1
# [15] = molecular target: Neu5Ac(a2-3)Gal(b1-3)GlcNAc(b1-2)Man
# Method in brief: as §1
# [16] = molecular target: Neu5Ac(a2-3)Gal(b1-3)GlcNAc(b1-6)GalNAc
# Method in brief: as §1
# [17] = molecular target: Neu5Ac(a2-3)Gal(b1-3)[Fuc(a1-4)]GlcNAc
# Method in brief: as §1
# [18] = molecular target: Neu5Ac(a2-3)Gal(b1-3)[GlcNAc(b1-6)]GalNAc
# Method in brief: as §1
# [19] = molecular target: Neu5Ac(a2-3)Gal(b1-3)[Neu5Ac(a2-6)]GlcNAc(b1-3)[Fuc(a1-3)[Gal(b1-4)]GlcNAc(b1-6)]Gal(b1-4)Glc
# Method in brief: as §1
# [20] = molecular target: Neu5Ac(a2-3)Gal(b1-4)GlcNAc(b1-3)Gal(b1-4)GlcNAc(b1-3)Gal(b1-4)GlcNAc(b1-2)Man(a1-3)[Neu5Ac(a2-3)Gal(b1-4)GlcNAc(b1-3)Gal(b1-4)GlcNAc(b1-3)Gal(b1-4)GlcNAc(b1-2)Man(a1-6)]GalNAc
# Method in brief: as §1
# [21] = molecular target: Neu5Ac(a2-3)Gal(b1-4)[Fuc(a1-3)]GlcNAc(b1-3)Gal(b1-4)[Fuc(a1-3)]GlcNAc(b1-3)Gal(b1-4)[Fuc(a1-3)]GlcNAc
# Method in brief: as §1
# [22] = molecular target: Neu5Ac(a2-3)Gal(b1-4)[Fuc(a1-3)]GlcNAc(b1-3)GalNAc
# Method in brief: as §1
# Neu5Ac(a2-6)Gal(b1-4)Glc = molecular target: Neu5Ac(a2-6)Gal(b1-4)Glc
# Method in brief: as §1
# [23] = molecular target: Neu5Ac(a2-6)Gal(b1-4)GlcNAc(b1-2)Man(a1-3)[Man(a1-6)]Man(b1-4)GlcNAc(b1-4)GlcNAc
# Method in brief: as §1
# [24] = molecular target: Neu5Ac(a2-6)Gal(b1-4)GlcNAc(b1-3)Gal(b1-4)GlcNAc
# Method in brief: as §1
# [25] = molecular target: Neu5Ac(a2-6)Gal(b1-4)GlcNAc(b1-3)Gal(b1-4)GlcNAc(b1-3)Gal(b1-4)GlcNAc
# Method in brief: as §1
# [26] = molecular target: Neu5Ac(a2-6)Gal(b1-4)GlcNAc(b1-3)[Neu5Ac(a2-6)Gal(b1-4)GlcNAc(b1-6)]GalNAc
# Method in brief: as §1
# [27] = molecular target: Neu5Ac(a2-6)Gal(b1-4)GlcNAc(b1-6)[Gal(b1-3)GlcNAc(b1-3)]Gal(b1-4)Glc
# Method in brief: as §1
# [28] = molecular target: Neu5Ac(a2-6)GlcNAc(b1-4)GlcNAc
# Method in brief: as §1
# [29] = molecular target: Neu5Ac(a2-8)Neu5Ac(a2-3)[GalNAc(b1-4)]Gal(b1-4)Glc
# Method in brief: as §1
# Neu5Gc(a2-3)Gal(b1-4)Glc = molecular target: Neu5Gc(a2-3)Gal(b1-4)Glc
# Method in brief: as §1
binder,measurement,setting,value
B1,glycan array binding signal (z-score),[1],0.069
same,glycan array binding signal (z-score),[2],-0.144
same,glycan array binding signal (z-score),[3],-0.385
same,glycan array binding signal (z-score),Gal3S(b1-4)GlcNAc,0.255
same,glycan array binding signal (z-score),[4],2.74
same,glycan array binding signal (z-score),[5],2.4
same,glycan array binding signal (z-score),Gal6S(b1-4)GlcNAc6S,0.99
same,glycan array binding signal (z-score),GalNAc(a1-3)GalNAc,-0.302
same,glycan array binding signal (z-score),[6],-0.809
same,glycan array binding signal (z-score),[7],-0.495
same,glycan array binding signal (z-score),GalNAc3S(b1-4)GlcNAc3S,-0.9
same,glycan array binding signal (z-score),Glc(a1-4)Glc,0.317
same,glycan array binding signal (z-score),[8],2.44
same,glycan array binding signal (z-score),[9],0.61
same,glycan array binding signal (z-score),[10],0.539
same,glycan array binding signal (z-score),[11],-0.443
same,glycan array binding signal (z-score),Kdn(a2-6)Gal(b1-4)GlcNAc,-1.38
same,glycan array binding signal (z-score),[12],-0.985
same,glycan array binding signal (z-score),[13],1.93
same,glycan array binding signal (z-score),[14],0.706
same,glycan array binding signal (z-score),[15],3.06
same,glycan array binding signal (z-score),[16],-0.587
same,glycan array binding signal (z-score),[17],0.596
same,glycan array binding signal (z-score),[18],0.412
same,glycan array binding signal (z-score),[19],1.26
same,glycan array binding signal (z-score),[20],3.53
same,glycan array binding signal (z-score),[21],-0.112
same,glycan array binding signal (z-score),[22],2.61
same,glycan array binding signal (z-score),Neu5Ac(a2-6)Gal(b1-4)Glc,0.113
same,glycan array binding signal (z-score),[23],0.117
same,glycan array binding signal (z-score),[24],0.827
same,glycan array binding signal (z-score),[25],-2.05
same,glycan array binding signal (z-score),[26],2.81
same,glycan array binding signal (z-score),[27],0.242
same,glycan array binding signal (z-score),[28],-0.238
same,glycan array binding signal (z-score),[29],0.083
same,glycan array binding signal (z-score),Neu5Gc(a2-3)Gal(b1-4)Glc,0.509
